Measured values from the supplement of paper PMC6555819.

What follows are sequences tested on VDR:RXRa (NR concentration 270 nM, RXRa partner concentration 90 nM) (assay: PBM binding z-score (relative to random genomic background probes); higher = stronger binding; sequences stand for … in GC…GCGATTGACAGCGTAGAATGAAGG).
Experimental: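 Protein-binding microarray (Agilent 4x180K custom design, double-stranded 60-nt probes: 5' GC cap, 34-nt variable region, 24-nt constant primer region; full probe sequence given). Purified or IVT nuclear receptor:RXRα heterodimers (3:1 NR:RXRα, mostly 270:90 nM) or homodimers were incubated for 1 h in PBS with 2% milk and no ligand, then detected with Alexa488 antibodies. Fluorescence from o1-orientation probes (~5 replicates averaged) was converted to z-scores against 500 random hg19 background probes. Variable regions are seed direct-repeat (DR0–DR5) sites, all their single-nucleotide variants and half-site ablations.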

Sequence	PBM binding z-score
GCTTACGGGTCAAAGGTTCTAGCATGAATAGAAT	4.42
TGCATGAGGTTAAAGATCAGGGAACGTGGCGTCG	2.1
TCTAGTTGGTCACGGAGGCCACACACGACGGGTA	2.19
ATACCAAGGTGATCGTGAGGTAGTTGATACTAAC	-0.169
CCTAGCAGGCCAATCTGGGTCACTCGAGGCTTGA	0.491
ACTTACGGGTCAACGAGGTTATCGCACGCGTATA	7.77
CAGCCTAGGGCAGGGCCAGTATAGGAGGAACGTT	-0.885
TCATATCGGTAAACAGGTGAAAGTCCGTAAGTTA	0.935
GATTGTAGATCAAGGTTAAGAAAGACTAAGCTAA	0.0632
CGTCCAAGGTCAATGCTAGGTCAGGGAAAGCATT	4.75
ATCTCTAGGTAAAGTTCCGTGAAAGATCGATAGA	0.335
GATACAGGGACAAGGCCAGAGTACGCGTATTGAT	-0.523
ACAGACACGTGATGAAGGTAACTCAGGCTATCAT	0.0575
CGTCAAAGTTCAACTAAGGTAACGTAAAGCACGC	4.74
AGAAAGAGGGCACGCTGAGTTGATAGCAGAGTAG	2.39
CGTCCAAAGTCAATGCTAGGTCAGTGAAAGCATT	0.457
GATACAGGGTCAGCTAGAGGCCTGAGTATGGAAA	2.2
TCTGCTAAGTCAACGATGGTCAGCTAATCTGCTA	-0.644
GCGACTGGGGCATCAGCAGGTAACCATAACTTAA	-0.245
TCTATTAGTTGAAGGGCAAGCGACGAGTCCGTTT	0.979

Sequence	PBM binding z-score
AGAATGAGGTTATTAAGATCATGGAATTGCGGTC	3.3
ATATGTAGGTTACATCCGGGGCATTCAGGCTATG	1.23
GCGCCTGGGGCAAAGCAGGTTACCATAAGGTTGG	-0.092
CAAACTAGGTCACATAGGTCAAAGTCCGTGCGTA	6.27
ACAGACAGGTGAGAGAAGGTAACTCAGCTGGACG	-0.382
CGAACGAGGGCATGAGTTGATATCAAATGCCGAT	1.44
CAAACTAGGTAACAGAGGTCAAAGTCCGTGCGTA	5.87
TCTAGTTGGTCAAAGGTCCCACACTCGAAATGCG	1.12
CTAACTAGGTCAAGAGGTCAAAGTCCGCTTCCCG	6
TCTAGCAGGCCAGAGGGTCACTCATGAGGTACGG	1.4
CCTGCTAGGTCAATGGTCAGCTTAAGCAGCTCGC	1.03
TTGAGTAGGTTAGGGGCATTCAGAATGGCGTCGA	0.889
CCGACTGGGGCAAAGGTTAACATACTCAGTACGA	2.2
CGTCAAAGTTCAACTAAGGTAAAGTAAAGCACGC	4.64
AATACAGGGTCTCTAGGCCAGAGTAGGTACGAAT	-0.299
CGAACGAGCGCATGAGTTGATAGCAAATGCCGAT	-0.307
CAGCCTAGGTCAGGACCAGTATAGGAGGAACGTT	0.522
CGTCCAAGGTCAGCAGGTCTGTGAAAGCGACGTG	4.69
ACAGACAGGTGAGTGAAGGTAACGCAGCTGGACG	-0.28
CCTAGCAGGCCAATATGGGTCACTCAAGGCTTGA	0.862
